Among the data in ChEMBL document CHEMBL1961873, “Compounds: GSK PKIS; Assays: Nanosyn kinase panel” (2012) are inhibition values, retold here.

In assay [1] the target is Rho-associated protein kinase 1 (Homo sapiens) (UniProt Q13464). As to conditions: at 1 µM.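 Also: reported values are mean percent inhibition of ROCK1.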
Assay [2] concerns the target Rho-associated protein kinase 2 (Homo sapiens) (UniProt O75116). As to conditions: at 0.1 µM.
Assay [3] has the same target. As to conditions: at 1 µM.
For assay [4], the target named is Ribosomal protein S6 kinase alpha-1 (Homo sapiens) (UniProt Q15418). As to conditions: at 0.1 µM.
Chain of Ribosomal protein S6 kinase alpha-1 (Homo sapiens) (Q15418 whole entry): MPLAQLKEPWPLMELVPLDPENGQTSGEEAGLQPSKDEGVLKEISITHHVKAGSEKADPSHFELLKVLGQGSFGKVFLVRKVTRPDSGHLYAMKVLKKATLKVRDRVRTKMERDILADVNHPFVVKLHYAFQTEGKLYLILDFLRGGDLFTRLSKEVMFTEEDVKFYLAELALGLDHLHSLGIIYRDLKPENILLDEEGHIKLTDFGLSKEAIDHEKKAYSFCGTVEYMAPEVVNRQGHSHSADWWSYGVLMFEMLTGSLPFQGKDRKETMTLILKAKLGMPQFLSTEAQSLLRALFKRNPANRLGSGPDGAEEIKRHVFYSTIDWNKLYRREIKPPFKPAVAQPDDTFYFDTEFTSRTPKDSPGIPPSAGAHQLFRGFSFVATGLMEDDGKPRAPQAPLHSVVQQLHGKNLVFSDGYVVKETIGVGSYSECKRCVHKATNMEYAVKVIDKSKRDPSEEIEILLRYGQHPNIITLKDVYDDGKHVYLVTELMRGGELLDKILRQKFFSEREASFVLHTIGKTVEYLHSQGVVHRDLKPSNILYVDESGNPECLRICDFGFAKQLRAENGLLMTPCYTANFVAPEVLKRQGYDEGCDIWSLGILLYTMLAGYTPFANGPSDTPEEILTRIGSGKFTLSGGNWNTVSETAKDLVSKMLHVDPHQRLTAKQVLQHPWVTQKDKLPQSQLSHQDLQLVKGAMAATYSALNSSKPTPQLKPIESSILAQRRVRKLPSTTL
Assay [5] has the same target. As to conditions: at 1 µM.
The target of assay [6] is Ribosomal protein S6 kinase alpha-3 (Homo sapiens) (UniProt P51812). As to conditions: at 0.1 µM.
Assay [7] has the same target. As to conditions: at 1 µM.
The target of assay [8] is Ribosomal protein S6 kinase alpha-2 (Homo sapiens) (UniProt Q15349). As to conditions: at 0.1 µM.
Chain of Ribosomal protein S6 kinase alpha-2 (Homo sapiens) (Q15349 whole entry): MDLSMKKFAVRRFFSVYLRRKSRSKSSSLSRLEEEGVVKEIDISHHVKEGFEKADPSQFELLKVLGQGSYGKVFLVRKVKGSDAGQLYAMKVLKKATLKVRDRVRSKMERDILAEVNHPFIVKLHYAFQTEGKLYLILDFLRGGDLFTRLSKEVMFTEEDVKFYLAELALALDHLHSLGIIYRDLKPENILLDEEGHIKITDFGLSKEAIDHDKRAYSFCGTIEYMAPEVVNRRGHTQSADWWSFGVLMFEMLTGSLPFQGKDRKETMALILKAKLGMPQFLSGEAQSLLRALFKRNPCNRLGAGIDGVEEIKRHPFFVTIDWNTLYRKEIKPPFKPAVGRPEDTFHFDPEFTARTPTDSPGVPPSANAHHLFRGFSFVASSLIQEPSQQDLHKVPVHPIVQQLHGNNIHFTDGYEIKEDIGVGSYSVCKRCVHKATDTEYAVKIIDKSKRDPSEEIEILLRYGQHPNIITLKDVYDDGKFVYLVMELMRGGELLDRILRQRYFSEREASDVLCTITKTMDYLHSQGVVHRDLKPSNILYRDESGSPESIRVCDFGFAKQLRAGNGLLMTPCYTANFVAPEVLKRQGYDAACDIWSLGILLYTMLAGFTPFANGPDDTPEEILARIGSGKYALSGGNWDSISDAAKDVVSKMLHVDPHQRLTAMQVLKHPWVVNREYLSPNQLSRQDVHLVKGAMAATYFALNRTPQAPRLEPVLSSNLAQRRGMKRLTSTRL
The target is the same in assay [9]. As to conditions: at 1 µM.
Assay [10] has as its target Ribosomal protein S6 kinase alpha-6 (Homo sapiens) (UniProt Q9UK32). As to conditions: at 0.1 µM.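 Also: reported value is the mean inhibition of RSK4, from the GSK PKIS kinase inhibitor screen.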

Several values for one entry are separate records, joined by “and”; a condition that tells them apart may be missing. Equal entries are not always repeated.

Chain of Rho-associated protein kinase 1 (Homo sapiens) (Q13464 2-1354 limits assumed): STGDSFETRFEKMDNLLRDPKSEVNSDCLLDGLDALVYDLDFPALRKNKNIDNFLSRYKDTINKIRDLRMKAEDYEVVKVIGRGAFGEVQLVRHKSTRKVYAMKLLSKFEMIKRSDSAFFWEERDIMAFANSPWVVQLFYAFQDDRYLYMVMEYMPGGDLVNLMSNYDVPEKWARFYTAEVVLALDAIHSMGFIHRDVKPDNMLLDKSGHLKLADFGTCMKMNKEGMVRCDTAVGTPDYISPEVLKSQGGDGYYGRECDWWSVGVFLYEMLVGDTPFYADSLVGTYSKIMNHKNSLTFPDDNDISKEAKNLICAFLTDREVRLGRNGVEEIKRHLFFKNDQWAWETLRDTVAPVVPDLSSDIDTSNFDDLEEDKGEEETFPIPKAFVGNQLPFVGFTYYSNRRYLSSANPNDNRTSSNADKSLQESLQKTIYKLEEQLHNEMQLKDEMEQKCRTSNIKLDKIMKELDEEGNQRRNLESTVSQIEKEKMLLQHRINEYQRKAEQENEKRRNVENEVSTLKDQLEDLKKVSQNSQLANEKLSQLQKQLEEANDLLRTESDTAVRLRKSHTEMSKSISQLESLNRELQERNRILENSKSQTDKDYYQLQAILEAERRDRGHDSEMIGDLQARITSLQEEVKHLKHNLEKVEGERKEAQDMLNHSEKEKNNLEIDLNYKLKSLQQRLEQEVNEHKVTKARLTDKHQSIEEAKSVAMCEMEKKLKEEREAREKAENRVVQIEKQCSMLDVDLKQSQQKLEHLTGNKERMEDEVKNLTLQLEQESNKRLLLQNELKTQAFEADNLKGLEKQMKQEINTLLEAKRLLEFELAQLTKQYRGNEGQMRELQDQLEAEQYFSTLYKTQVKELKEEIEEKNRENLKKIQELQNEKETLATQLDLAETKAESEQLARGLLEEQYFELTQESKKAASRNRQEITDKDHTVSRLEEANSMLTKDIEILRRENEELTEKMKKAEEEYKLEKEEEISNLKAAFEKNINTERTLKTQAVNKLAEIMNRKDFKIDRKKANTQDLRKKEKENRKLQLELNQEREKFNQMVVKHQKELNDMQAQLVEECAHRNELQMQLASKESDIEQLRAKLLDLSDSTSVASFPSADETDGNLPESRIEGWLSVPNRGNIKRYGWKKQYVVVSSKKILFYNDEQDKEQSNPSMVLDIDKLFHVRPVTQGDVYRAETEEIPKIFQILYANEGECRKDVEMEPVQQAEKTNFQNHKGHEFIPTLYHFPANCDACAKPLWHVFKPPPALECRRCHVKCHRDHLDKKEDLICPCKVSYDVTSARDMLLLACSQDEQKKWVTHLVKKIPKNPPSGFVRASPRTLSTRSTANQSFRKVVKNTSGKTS
Chain of Ribosomal protein S6 kinase alpha-6 (Homo sapiens) (Q9UK32 whole entry): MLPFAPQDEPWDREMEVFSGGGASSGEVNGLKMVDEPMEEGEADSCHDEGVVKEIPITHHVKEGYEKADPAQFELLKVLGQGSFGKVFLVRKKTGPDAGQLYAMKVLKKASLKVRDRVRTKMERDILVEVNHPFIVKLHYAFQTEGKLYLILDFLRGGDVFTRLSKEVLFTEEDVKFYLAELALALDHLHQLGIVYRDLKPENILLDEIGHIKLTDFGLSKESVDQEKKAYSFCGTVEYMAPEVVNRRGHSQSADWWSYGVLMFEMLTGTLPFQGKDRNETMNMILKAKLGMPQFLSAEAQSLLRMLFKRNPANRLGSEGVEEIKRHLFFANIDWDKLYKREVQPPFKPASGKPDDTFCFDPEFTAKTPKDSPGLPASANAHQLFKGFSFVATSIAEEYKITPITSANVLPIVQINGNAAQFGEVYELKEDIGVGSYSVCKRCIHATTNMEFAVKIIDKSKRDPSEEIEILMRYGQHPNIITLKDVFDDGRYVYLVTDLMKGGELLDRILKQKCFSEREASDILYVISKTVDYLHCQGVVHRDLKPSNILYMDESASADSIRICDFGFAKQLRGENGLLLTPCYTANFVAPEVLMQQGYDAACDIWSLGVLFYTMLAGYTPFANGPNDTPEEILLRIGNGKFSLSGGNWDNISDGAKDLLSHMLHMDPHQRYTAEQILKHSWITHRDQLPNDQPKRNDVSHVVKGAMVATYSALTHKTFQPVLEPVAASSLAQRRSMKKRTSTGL
Chain of Rho-associated protein kinase 2 (Homo sapiens) (O75116 whole entry, looked up): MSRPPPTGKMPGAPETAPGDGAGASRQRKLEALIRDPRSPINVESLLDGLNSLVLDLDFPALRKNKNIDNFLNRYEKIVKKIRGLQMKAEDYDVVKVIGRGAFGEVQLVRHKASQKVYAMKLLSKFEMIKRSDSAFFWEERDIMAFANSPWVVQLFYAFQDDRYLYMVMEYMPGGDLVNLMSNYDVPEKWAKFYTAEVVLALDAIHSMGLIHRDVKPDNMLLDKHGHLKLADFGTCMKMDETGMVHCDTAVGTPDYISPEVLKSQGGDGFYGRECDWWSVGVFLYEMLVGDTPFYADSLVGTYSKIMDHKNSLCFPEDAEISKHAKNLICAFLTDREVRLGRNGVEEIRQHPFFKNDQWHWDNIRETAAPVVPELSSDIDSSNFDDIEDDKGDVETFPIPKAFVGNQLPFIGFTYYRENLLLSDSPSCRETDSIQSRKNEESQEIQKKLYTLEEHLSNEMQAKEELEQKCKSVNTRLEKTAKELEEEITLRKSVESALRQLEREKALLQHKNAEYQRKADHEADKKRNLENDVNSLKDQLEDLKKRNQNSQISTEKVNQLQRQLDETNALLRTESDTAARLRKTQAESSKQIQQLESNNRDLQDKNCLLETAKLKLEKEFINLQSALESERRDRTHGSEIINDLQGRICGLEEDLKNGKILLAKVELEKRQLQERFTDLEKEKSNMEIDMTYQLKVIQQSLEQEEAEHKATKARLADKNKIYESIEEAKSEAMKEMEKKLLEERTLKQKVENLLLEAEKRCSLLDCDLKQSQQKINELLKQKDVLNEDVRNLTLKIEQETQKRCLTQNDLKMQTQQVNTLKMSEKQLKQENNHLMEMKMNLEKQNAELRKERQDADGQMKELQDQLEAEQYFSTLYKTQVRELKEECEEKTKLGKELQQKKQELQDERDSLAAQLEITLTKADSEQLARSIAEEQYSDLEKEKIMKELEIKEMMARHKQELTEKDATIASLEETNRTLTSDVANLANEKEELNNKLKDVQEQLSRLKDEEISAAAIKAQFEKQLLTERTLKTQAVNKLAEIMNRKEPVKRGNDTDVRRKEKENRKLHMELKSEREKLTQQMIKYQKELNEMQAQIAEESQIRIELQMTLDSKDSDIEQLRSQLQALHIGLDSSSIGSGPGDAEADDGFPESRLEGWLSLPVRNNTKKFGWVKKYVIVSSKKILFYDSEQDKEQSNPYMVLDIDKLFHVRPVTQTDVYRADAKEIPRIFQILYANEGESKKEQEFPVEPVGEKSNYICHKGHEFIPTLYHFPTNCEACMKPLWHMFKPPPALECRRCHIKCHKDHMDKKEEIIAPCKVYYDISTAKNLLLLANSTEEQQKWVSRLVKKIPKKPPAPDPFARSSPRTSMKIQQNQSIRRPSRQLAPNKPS

One may read the inhibition as the drop in the measured response relative to a control, in per cent. As to `COc1cccc(Nc2nccc(-c3cnn4ncccc34)n2)c1`, the inhibition is 6.3% in assay [1]; 2.21% in [2]; 15.4% in assay [3]; 0.64% in assay [4]; 4.33% in assay [5]; -0.39% in [6]. Further, the inhibition in assay [7] is 2.48%; in assay [8], -0.61%; in [9], 2.4%; in assay [10], -1.37%.
In the case of `COc1cccc(-n2ncc3c(N/N=C/c4ccc(C(=O)NCCN(C)C)cc4)ncnc32)c1`, the inhibition in [1] turned out to be 7.32%; in [2], 5.29%; in [3] it was 9.45%; in assay [4], 1.48%; in [5], 6.32%; in assay [6] it was 0.89%. The inhibition in assay [7] came to 5.65%; in assay [8], 1.89%; in assay [9], 8.18%; in assay [10], 2.38%.
For the compound `OCCCNc1nccc(-c2c(-c3ccc(F)cc3)nn3cc(C(F)(F)F)ccc23)n1`, the inhibition in assay [1] worked out at 2.58%; in assay [2], 2.07%; in assay [3], 2.72%; in assay [4] it was 1.23%; in assay [5], 2.41%; in assay [6], 0.38%. The inhibition in assay [7] came out at 1.08%; in [8], 1.69%; in assay [9], 2.43%; in assay [10], 0.24%.
For `NC(=O)c1ccc2c(-c3ccnc(NCCCO)n3)c(-c3ccc(F)cc3)nn2c1`, the inhibition came out at 1.92% in [1]; 3.55% in assay [2]; 5.31% in [3]; 3.69% in [4]; 1.7% in assay [5]; 0.96% in assay [6]. Besides, the inhibition in assay [7] came out at 1.23%; in assay [8], 2.66%; in assay [9], 3.1%; in assay [10], 2.24%.
Consider `COc1c(C(N)=O)cc(-c2ccc(Cl)cc2)cc1-c1ccc(S(N)(=O)=O)cc1`, for which the inhibition in assay [1] was found to be 3.19%; in assay [2], 2.99%; in assay [3], 5.06%; in [4], 1.96%; in assay [5] it was 2.12%; in assay [6], 1.72%. Besides, the inhibition stood at 2.53% in assay [7], 2.4% in assay [8], 2.98% in assay [9] and 2.25% in assay [10].
Turning to `CNC(=O)c1sc(-n2cnc3cc(OC)c(OC)cc32)cc1OCc1ccccc1C(F)(F)F`, the inhibition in assay [1] worked out at 0.26%; in [2] it was 2.94%; in assay [3] it was 1.36%; in assay [4], 1.1%; in [5], 2.58%; in assay [6] it was 1.77%. Also, the inhibition was found to be 3.02% in assay [7], 2.72% in [8], 2.3% in assay [9] and 0.81% in [10].
As for `COC(=O)Nc1nc2cc(Oc3ccc(NC(=O)Nc4ccccc4)cc3)ccc2[nH]1`, the inhibition in [1] came out at 6.47%; in [2], 8.68%; in assay [3] it was 17.2%; in assay [4] it was 1.66%; in assay [5] it was 4.06%; in [6], 2.3%. Also, the inhibition in assay [7] came to 3.56%; in [8] it was 1.67%; in assay [9], 1.89%; in assay [10], 1.27%.
Turning to `COc1cc(N2CCN(C(C)C)CC2)ccc1Nc1nc(Nc2cccc(F)c2C(=O)O)c2cc[nH]c2n1`, the inhibition was found to be 2.22% in [1]; 2.05% in assay [2]; 5.77% in assay [3]; 4.06% in assay [4]; 16% in assay [5]; 2.18% in assay [6]. Also, the inhibition in assay [7] is 11.6%; in [8], 0.99%; in assay [9], 5.21%; in [10], 2.17%.
Turning to `N#Cc1ccc2c(-c3ccnc(NC4CC4)n3)c(-c3ccc(F)cc3)nn2c1`, the inhibition in [1] was determined as 0.26%; in assay [2] it was 0.99%; in assay [3], 0.79%; in assay [4], 0.57%; in [5] it was 0.36%; in [6], 0.08%. Besides, the inhibition in [7] is 0.42%; in assay [8], 1.03%; in assay [9] it was 1.48%; in [10], 1.23%.
On to `Cc1c2ccc(N(C)c3ccnc(Nc4cccc(S(N)(=O)=O)c4)n3)cc2nn1C`, for which the inhibition came to 1.97% in assay [1]; 2.24% in assay [2]; 2.37% in assay [3]; 2% in assay [4]; 3.33% in [5]; 1.97% in [6]. The inhibition in [7] turned out to be 3.86%; in [8], 3.56%; in [9], 5.15%; in assay [10], 2.42%.
On to `O=C(Nc1n[nH]c2nnc(-c3cccnc3)cc12)C1CC1`, for which the inhibition in assay [1] was determined as 1.3%; in assay [2] it was 0.06%; in [3], 0.61%; in [4], 0.83%; in [5], 0.39%; in [6], 0.41%. Also, the inhibition stood at 0.86% in assay [7], 0.73% in assay [8], 1.89% in assay [9] and 0.32% in assay [10].
In the case of `Nc1nccc(-c2c(-c3ccc(F)cc3)ncn2C2CCNCC2)n1`, the inhibition in assay [1] was 0.03% and 1.75%; in assay [2], -3.31% and 1.51%; in assay [3], -3.28% and 1.52%; in [4] it was -1.25% and 0.52%; in assay [5], 1.83% and 2.8%; in [6], -1.12% and 0.34%. For the same compound, the inhibition in assay [7] was 0.29% and 1.05%; in assay [8], -1.68% and 0.37%; in [9], 0.91% and 1.92%; in [10], -2.38% and 0.34%.
With `Cc1nnc(-c2cccc(-c3ccc(C(=O)NCC4CC4)cc3)c2)o1`, the inhibition in assay [1] was determined as 2.23%; in [2], 3.74%; in assay [3], 6.19%; in assay [4], 2.8%; in [5], 4.92%; in assay [6], 1.25%. Also, the inhibition in [7] was determined as 1.76%; in assay [8], 3.01%; in assay [9] it was 2.85%; in assay [10], 2.12%.
Consider `Nc1ncnc2occ(-c3ccc(NC(=O)Nc4cc(C(F)(F)F)ccc4F)cc3)c12`, for which the inhibition in [1] is 10.2% and 6.77%; in [2] it was 7.01% and 2.27%; in assay [3] it was 40% and 27.8%; in assay [4] it was 9.06% and 4.67%; in assay [5] it was 46.6% and 34.2%; in assay [6], 3.22% and 1.04%. In addition, the inhibition in [7] was 22.5% and 15.8%; in assay [8], 9.18% and 5.3%; in [9], 51.1% and 37.7%; in assay [10] it was -2.74% and 0.37%.
With `COC(=O)Nc1nc2ccc(Oc3ccc(NC(=O)Nc4cc(C(F)(F)F)ccc4F)cc3)cc2s1`, the inhibition turned out to be 1.94% in assay [1]; 0.66% in [2]; 1.17% in assay [3]; 1.59% in [4]; 2.46% in [5]; 0.8% in assay [6]. Also, the inhibition in assay [7] was 2.83%; in [8] it was 3.19%; in assay [9], 13.1%; in assay [10], 0.36%.
Turning to `FC(F)(F)CNc1nccc(-c2cnn3ncccc23)n1`, the inhibition in assay [1] is -0.11%; in assay [2], 1.53%; in [3] it was 0.94%; in assay [4], -0.21%; in assay [5], 1.24%; in [6], 1.65%. The inhibition in [7] stood at 2.69%; in assay [8], 0.89%; in assay [9], 1.84%; in assay [10], 0.72%.
